# Data: PubChem BioAssay (EPA / NIEHS)
# Activity calls are given as the source filed them. The calls were made as follows: active = hit-call score of the fitted dose curve at least 0.9, where 1 is the maximum; inactive = score below 0.9.
# How the values were obtained:
# [1] = APR_HepG2_CellLoss_72hr: Apredica 72-hour HepG2 Assay for Cell Loss (AID 2282915); conditions: high-content imaging
# In short: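 HepG2 cells exposed 72 h to compound at 0.39–200 uM (10 concentrations, duplicate) in 0.5% DMSO. Fixed with 3.7% formaldehyde and Hoechst 33342-stained. Imaged at 20x; nuclear count gives cell number, fitted bidirectionally versus DMSO.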
# [2] = APR_HepG2_P-H2AX_72hr: Apredica 72-hour HepG2 Assay for H2AX Phosphorylation (AID 2282916); conditions: imaging, actives raise or lower the signal;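 also: phospho-histone H2A.x immunostain intensity per cell marking DNA damage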
# In short: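 Phospho-histone H2A.x immunofluorescence, multiplexed with Hoechst and c-Jun, quantified by high-content imaging. Compounds applied to HepG2 for 72 h across ten concentrations (0.39–200 uM, 0.5% DMSO), in duplicate; DMSO baseline.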
# [3] = APR_HepG2_MitoMembPot_72hr: Apredica 72-hour HepG2 Assay for Mitochondrial Membrane Potential (AID 2282917); conditions: imaging, actives raise or lower the signal
# In short: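 HepG2 cells dosed 72 hr with compound at 0.39–200 uM in duplicate, 0.5% v/v DMSO final. Mitochondria stained with 250 nM MitoTracker Red CMXRos for 30 min before formaldehyde fixation, imaged by high-content fluorescence; bidirectional fit versus DMSO.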
# [4] = APR_HepG2_MitoticArrest_72hr: Apredica 72-hour HepG2 Assay for Mitotic Arrest (AID 2282918); conditions: high-content imaging, actives raise or lower the signal
# In short: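 HepG2 cells were exposed for 72 hr to compound at 0.39–200 uM (10 concentrations, duplicate) in 0.5% v/v DMSO, fixed in 3.7% formaldehyde, immunostained for phospho-histone H3 with Hoechst 33342 and imaged by high-content fluorescence; bidirectional fits versus DMSO.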
# [5] = APR_HepG2_MicrotubuleCSK_72hr: Apredica 72-hour HepG2 Assay for Microtubule CSK Stabilty (AID 2282919); conditions: HepG2 microtubule cytoskeleton, high-content imaging, actives raise or lower the signal
# In short: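 HepG2, 72 hr cmpd exposure, 0.39–200 uM (10 pts, duplicate), 0.5% DMSO. 3.7% formaldehyde fix, 0.5% Triton perm, anti-alpha-tubulin/Cy5 plus Hoechst. HCS fluorescence intensity; bidirectional fit vs DMSO baseline; taxol as positive control.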
# [6] = APR_HepG2_P-H2AX_24hr: Apredica 24-hour HepG2 Assay for H2AX Phosphorylation (AID 2282920); conditions: high-content imaging, actives raise or lower the signal
# In short: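 HepG2 human liver cells were exposed for 24 hr to compounds at 0.39–200 uM in duplicate, with 0.5% v/v DMSO final. Fixed cells were immunostained for phospho-histone H2A.x plus Hoechst 33342, imaged by HCS fluorescence, and fitted bidirectionally against DMSO.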
# [7] = APR_HepG2_StressKinase_72hr: Apredica 72-hour HepG2 Assay for Stress Kinase (AID 2282921); conditions: HepG2 stress kinase (phospho-c-Jun) imaging, actives raise or lower the signal
# In short: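 Stress kinase signal is phospho-c-Jun immunofluorescence (1:500 primary, Cy3 secondary) in fixed, permeabilized human HepG2 cells imaged at 20x. Exposure lasted 72 hr over ten concentrations from 0.39 to 200 uM, 0.5% DMSO, in duplicate. Bidirectional fit versus DMSO.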
# [8] = APR_HepG2_StressKinase_24hr: Apredica 24-hour HepG2 Assay for Stress Kinase (AID 2282922); conditions: HepG2 stress kinase (phospho-c-Jun) imaging, actives raise or lower the signal
# In short: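 Read-out: phospho-c-Jun immunofluorescence (Cy3 secondary) quantified by high-content imaging at 20x, nuclei defined by Hoechst 33342. Human HepG2 liver cells dosed 24 hr, 0.39–200 uM, DMSO 0.5% v/v; gain or loss of signal fitted relative to DMSO.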
# [9] = APR_HepG2_p53Act_72hr: Apredica 72-hour HepG2 Assay for p53 Activation (AID 2282923); conditions: high-content imaging, actives raise or lower the signal;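 also: average cellular p53 protein immunofluorescence intensity in HepG2 cells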
# In short: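 After 72 h with compound (ten points, 0.39 to 200 uM, final DMSO 0.5% v/v), fixed HepG2 cells were labelled with sheep anti-p53 and Hoechst 33342 and imaged; gain or loss versus DMSO scored.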
# [10] = APR_HepG2_MitoMass_72hr: Apredica 72-hour HepG2 Assay for Mitochondrial Mass (AID 2282924); conditions: high-content imaging, actives raise or lower the signal;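 also: MitoTracker Red CMXRos stain intensity per cell imaged as mitochondrial mass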
# In short: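 Read-out: MitoTracker Red fluorescence intensity from automated imaging (20x, six fields per well) in human HepG2 liver cells. Dosing ran 72 hr, 0.39–200 uM, 0.5% DMSO; bidirectional curve fitting versus DMSO baseline.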
# [11] = APR_HepG2_NuclearSize_72hr: Apredica 72-hour HepG2 Assay for Nuclear Size (AID 2282925); conditions: high-content imaging, actives raise or lower the signal
# In short: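 Read-out: nuclear diameter from Hoechst 33342 images (ArrayScan, 20x, six fields/well), via cell-cycle image analysis. HepG2 were dosed 0.39–200 uM for 72 hr in 0.5% DMSO. Bidirectional fit relative to DMSO.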
# [12] = ATG_CRE_CIS: Attagene CIS-FACTORIAL HepG2 Assay for human cAMP Responsive Element (CRE) binding protein 3 (AID 2282926); conditions: HepG2 CRE cis-reporter, Attagene multiplexed mRNA; actives raise or lower the signal
# In short: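 Capillary electrophoresis of 6-FAM-labelled, HpaI-digested PCR products quantified reporter transcripts. These came from HepG2 transiently transfected with cis-element reporters and exposed to test chemicals for 24 hours, with DMSO defining baseline activity.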
# [13] = biological target: CCAAT/enhancer-binding protein beta (Homo sapiens) (UniProt P17676); assay: ATG_C_EBP_CIS: Attagene CIS-FACTORIAL HepG2 Assay for human CCAAT/Enhancer Binding Protein (C/EBP) beta (AID 2282927); conditions: HepG2 Attagene cis-factorial transcription factor reporter; actives raise or lower the signal
# In short: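 Transiently transfected HepG2 (MRTU library, endogenous TF-driven promoters); 24 h dosing; total RNA → oligo(dT) RT → PCR → 6-FAM primer extension → HpaI digest → CE; fit bidirectionally vs DMSO.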
# [14] = ATG_CMV_CIS: Attagene CIS-FACTORIAL HepG2 Assay for human CMV (Internal Marker) (AID 2282928); conditions: HepG2 CMV promoter reporter, transcription factor profiling; actives raise or lower the signal;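 also: endpoint acts as a background internal control marker rather than a target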
# In short: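 Readout: fluorescent reporter cDNA fragments separated by capillary electrophoresis after RT-PCR and HpaI cut. Cells: HepG2 carrying transfected cis-promoter reporter constructs, dosed 24 h. Endpoint serves as background internal-marker control, fit bidirectionally versus DMSO.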
# [15] = ATG_DR4_LXR_CIS: Attagene CIS-FACTORIAL HepG2 Assay for human Liver X Receptor (LXR), DR4 submotif (AID 2282929); conditions: HepG2 Attagene DR4 cis-reporter, mRNA transcription; actives raise or lower the signal
# In short: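 The endpoint is DR4-element-driven reporter transcripts after 24 h chemical exposure of transfected HepG2 cells. These were measured via RT-PCR and capillary electrophoresis, and gain or loss of signal was fitted relative to DMSO controls.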
# [16] = biological target: Aryl hydrocarbon receptor (Homo sapiens) (UniProt P35869); assay: ATG_Ahr_CIS: Attagene CIS-FACTORIAL HepG2 Assay for human Aryl Hydrocarbon Receptor (Ahr) (AID 2282930); conditions: HepG2 AhR cis-factorial reporter transcription; actives raise or lower the signal
# In short: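 Read-out: reporter mRNA quantified by RT-PCR with fluorescent primer extension and capillary electrophoresis. Human HepG2 liver cells carried transfected cis-promoter reporter units and were exposed to chemical for 24 h; gain or loss fitted relative to DMSO.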
# [17] = ATG_AP_1_CIS: Attagene CIS-FACTORIAL HepG2 Assay for human Activator Protein 1 (AP-1) (AID 2282931); conditions: HepG2 Attagene cis-factorial AP-1 reporter mRNA; actives raise or lower the signal
# In short: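 Readout is reporter transcript level from endogenous transcription factor activity, quantified by RT-PCR with fluorescent primer extension and capillary electrophoresis. Transiently transfected HepG2 cells, 24 h exposure. Curves fitted both directions versus DMSO.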
# [18] = ATG_AP_2_CIS: Attagene CIS-FACTORIAL HepG2 Assay for human Activator Protein 2 (AP-2) (AID 2282932); conditions: HepG2 AP-2 cis-reporter, Attagene transcription factor profiling; actives raise or lower the signal
# In short: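 Liver-derived HepG2 line, cis-reporter system measuring endogenous factors; 24 h dosing; reporter mRNA detected by fluorescent RT-PCR and capillary electrophoresis.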
# [19] = ATG_BRE_CIS: Attagene CIS-FACTORIAL HepG2 Assay for human Bone Morphogenetic Protein (BMP) Response Element (BRE) (AID 2282933); conditions: HepG2 BMP response element reporter, Attagene transcription factor profiling; actives raise or lower the signal
# In short: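 Endogenous transcription factor activity at a BMP response element was monitored in transfected HepG2 cells 24 h after dosing. Fluorescent RT-PCR products were resolved by capillary electrophoresis, and activity was fitted in both directions versus DMSO.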
# [20] = biological target: Retinoic acid receptor alpha (Homo sapiens) (UniProt P10276); assay: ATG_DR5_RAR_CIS: Attagene CIS-FACTORIAL HepG2 Assay for human Retinoic Acid Receptor Alpha (RARE), DR5 submotif (AID 2282934); conditions: HepG2 Attagene cis-factorial RARE DR5 reporter, mRNA; actives raise or lower the signal
# In short: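 Read-out: DR5-driven reporter transcript measured by RT-PCR, 6-FAM primer extension, HpaI digest and capillary electrophoresis. Human HepG2 liver cells carry transiently transfected cis-element reporter constructs; dosing lasts 24 h. Gain or loss of signal fitted against DMSO baseline.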
# CCAAT/enhancer-binding protein beta (Homo sapiens), sequence (P17676 whole entry, looked up): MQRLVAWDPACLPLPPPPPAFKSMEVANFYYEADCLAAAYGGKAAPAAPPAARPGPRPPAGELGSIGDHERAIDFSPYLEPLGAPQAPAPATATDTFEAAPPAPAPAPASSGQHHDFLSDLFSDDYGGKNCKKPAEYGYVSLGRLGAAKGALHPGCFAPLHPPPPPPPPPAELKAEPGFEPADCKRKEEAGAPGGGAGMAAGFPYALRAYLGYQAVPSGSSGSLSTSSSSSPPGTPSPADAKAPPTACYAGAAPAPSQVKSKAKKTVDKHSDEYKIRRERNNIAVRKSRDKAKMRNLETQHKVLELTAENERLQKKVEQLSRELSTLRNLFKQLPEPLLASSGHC
# Retinoic acid receptor alpha (Homo sapiens), sequence (P10276 whole entry, looked up): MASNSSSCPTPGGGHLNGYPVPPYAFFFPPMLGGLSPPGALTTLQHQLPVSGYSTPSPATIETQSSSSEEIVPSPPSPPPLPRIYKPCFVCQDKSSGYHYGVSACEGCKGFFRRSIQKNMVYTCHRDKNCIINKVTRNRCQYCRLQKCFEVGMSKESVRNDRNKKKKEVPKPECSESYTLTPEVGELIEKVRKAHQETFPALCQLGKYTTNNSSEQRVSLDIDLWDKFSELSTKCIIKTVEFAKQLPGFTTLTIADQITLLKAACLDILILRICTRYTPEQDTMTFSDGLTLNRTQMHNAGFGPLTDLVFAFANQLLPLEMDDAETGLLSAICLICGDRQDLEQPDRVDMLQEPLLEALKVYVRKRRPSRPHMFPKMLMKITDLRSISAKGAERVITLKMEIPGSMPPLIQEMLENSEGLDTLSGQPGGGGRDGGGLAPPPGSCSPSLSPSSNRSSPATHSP
# Aryl hydrocarbon receptor (Homo sapiens), sequence (P35869 whole entry, looked up): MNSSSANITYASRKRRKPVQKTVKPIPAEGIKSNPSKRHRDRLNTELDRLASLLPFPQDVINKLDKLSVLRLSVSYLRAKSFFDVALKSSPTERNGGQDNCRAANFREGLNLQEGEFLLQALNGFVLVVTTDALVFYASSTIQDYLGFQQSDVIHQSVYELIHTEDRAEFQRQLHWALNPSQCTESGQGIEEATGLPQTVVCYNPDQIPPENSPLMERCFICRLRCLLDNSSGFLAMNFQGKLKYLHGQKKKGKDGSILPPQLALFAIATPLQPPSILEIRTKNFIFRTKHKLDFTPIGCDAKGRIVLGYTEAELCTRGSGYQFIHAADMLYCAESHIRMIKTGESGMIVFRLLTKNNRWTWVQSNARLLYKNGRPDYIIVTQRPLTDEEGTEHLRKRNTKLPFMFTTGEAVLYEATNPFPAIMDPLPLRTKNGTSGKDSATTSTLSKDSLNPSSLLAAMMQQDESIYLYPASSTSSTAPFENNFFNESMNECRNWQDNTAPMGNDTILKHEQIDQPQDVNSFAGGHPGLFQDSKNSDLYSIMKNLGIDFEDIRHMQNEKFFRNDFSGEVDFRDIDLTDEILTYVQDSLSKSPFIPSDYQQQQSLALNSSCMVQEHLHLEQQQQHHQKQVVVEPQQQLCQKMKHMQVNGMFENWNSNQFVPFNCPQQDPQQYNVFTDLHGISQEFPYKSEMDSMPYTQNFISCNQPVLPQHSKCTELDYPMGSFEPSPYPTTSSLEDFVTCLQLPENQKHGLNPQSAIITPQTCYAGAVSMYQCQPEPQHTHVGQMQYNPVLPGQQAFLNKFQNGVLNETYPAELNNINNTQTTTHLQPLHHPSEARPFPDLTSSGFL
smiles,measurement,setting,value
O=C1c2ccccc2C(=O)N1SC(Cl)(Cl)Cl,AC50,[1],30.8 µM (active)
same,outcome,[2],inactive
same,AC50,[3],10.4 µM (active)
same,outcome,[4],inactive
same,outcome,[5],inactive
same,outcome,[6],inactive
same,outcome,[7],inactive
same,outcome,[8],inactive
same,outcome,[9],inactive
same,outcome,[10],inactive
same,outcome,[11],inactive
same,outcome,[12],inactive
same,outcome,[13],inactive
same,outcome,[14],inactive
same,outcome,[15],inactive
same,outcome,[16],inactive
same,outcome,[17],inactive
same,outcome,[18],inactive
same,outcome,[19],inactive
same,outcome,[20],inactive
CC(C)N(C(=O)COc1nnc(C(F)(F)F)s1)c1ccc(F)cc1,AC50,[1],37.6 µM (active)
same,outcome,[2],inactive
same,outcome,[3],inactive
same,AC50,[4],169 µM (active)
same,outcome,[5],inactive
same,outcome,[6],inactive
same,AC50,[7],113 µM (active)
same,outcome,[8],inactive
same,outcome,[9],inactive
same,outcome,[10],inactive
same,outcome,[11],inactive
same,AC50,[12],31.9 µM (active)
same,outcome,[13],inactive
same,outcome,[14],inactive
same,outcome,[15],inactive
same,outcome,[16],inactive
same,AC50,[17],50 µM (active)
same,outcome,[18],inactive
same,AC50,[19],34.9 µM (active)
same,outcome,[20],inactive
CCc1ccc(C(=O)NN(C(=O)c2cc(C)cc(C)c2)C(C)(C)C)cc1,AC50,[1],43.6 µM (active)
same,outcome,[2],inactive
same,outcome,[3],inactive
same,outcome,[4],inactive
same,AC50,[5],51.7 µM (active)
same,outcome,[6],inactive
same,outcome,[7],inactive
same,outcome,[8],inactive
same,outcome,[9],inactive
same,outcome,[10],inactive
same,outcome,[11],inactive
same,outcome,[12],inactive
same,outcome,[13],inactive
same,outcome,[14],inactive
same,AC50,[15],50 µM (active)
same,outcome,[16],inactive
same,outcome,[17],inactive
same,outcome,[18],inactive
same,outcome,[19],inactive
same,outcome,[20],inactive
CCC(C)(NC(=O)c1cc(Cl)c(C)c(Cl)c1)C(=O)CCl (stereo not given),outcome,[1],inactive
same,outcome,[2],inactive
same,outcome,[3],inactive
same,outcome,[4],inactive
same,outcome,[5],inactive
same,outcome,[6],inactive
same,outcome,[7],inactive
same,outcome,[8],inactive
same,outcome,[9],inactive
same,outcome,[10],inactive
same,outcome,[11],inactive
same,outcome,[12],inactive
same,outcome,[13],inactive
same,outcome,[14],inactive
same,outcome,[15],inactive
same,outcome,[16],inactive
same,outcome,[17],inactive
same,outcome,[18],inactive
same,outcome,[19],inactive
same,outcome,[20],inactive
COP(=S)(OC)Oc1ccc([N+](=O)[O-])cc1,outcome,[1],inactive
same,outcome,[2],inactive
same,outcome,[3],inactive
same,outcome,[4],inactive
same,outcome,[5],inactive
same,outcome,[6],inactive
same,outcome,[7],inactive
same,outcome,[8],inactive
same,outcome,[9],inactive
same,outcome,[10],inactive
same,outcome,[11],inactive
same,outcome,[12],inactive
same,outcome,[13],inactive
same,outcome,[14],inactive
same,outcome,[15],inactive
same,outcome,[16],inactive
same,outcome,[17],inactive
same,outcome,[18],inactive
same,outcome,[19],inactive
same,outcome,[20],inactive
